Reference: PubChem BioAssay
Calls of active or inactive are those of the source.

Legend:
[1] = tested on: PRMT1 (protein arginine N-methyltransferase 1); experiment: PRMT1 binders on small-molecule microarrays, primary screen, biochemical, small-molecule microarray, 635 nm fluorescence (AID 1088); settings: small-molecule microarray binding, higher = more signal;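 further: binding of Prmt1 protein to compounds spotted on small-molecule microarray slides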
[2] = yeast growth modulation, basal conditions, primary screen, YJM789 clinical isolate, OD600, 24 h (AID 1089);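 further: growth of clinical yeast isolate S. cerevisiae YJM 789 seeded 1000 cells per well; test concentration not given here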; settings: S. cerevisiae YJM789 growth, higher = more signal, called active from +8 up or from −8 down
[3] = fission yeast growth modulation, primary screen, strain 972, OD600, 24 h, no modulator (AID 1090);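 further: basal condition with compound alone and no growth modifier present; test concentration not given here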; settings: S. pombe 972 growth, higher = more signal, called active from +8 up or from −8 down
[4] = S. cerevisiae growth modulation with rapamycin, primary screen, strain BY4716, OD600, 96 h (AID 1091); settings: higher = more signal, called active from +8 up or from −8 down; further: test concentration not given here
[5] = molecular target: Torsin-1A-interacting protein 2 (Homo sapiens) (UniProt Q8NFQ8); experiment: LULL1 binders on small-molecule microarray, primary screen, cell lysate, human LULL1 lysate, 635/667 nm fluorescence (AID 1092); settings: hLULL1 lysate binding, 635 nm fluorescence, higher = more signal;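 further: probe is lysate of COS7 cells overexpressing human LULL1; score merges per-feature 667 nm fluorescence with signal-to-noise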
Chain of Torsin-1A-interacting protein 2 (Homo sapiens) (Q8NFQ8 whole entry, looked up): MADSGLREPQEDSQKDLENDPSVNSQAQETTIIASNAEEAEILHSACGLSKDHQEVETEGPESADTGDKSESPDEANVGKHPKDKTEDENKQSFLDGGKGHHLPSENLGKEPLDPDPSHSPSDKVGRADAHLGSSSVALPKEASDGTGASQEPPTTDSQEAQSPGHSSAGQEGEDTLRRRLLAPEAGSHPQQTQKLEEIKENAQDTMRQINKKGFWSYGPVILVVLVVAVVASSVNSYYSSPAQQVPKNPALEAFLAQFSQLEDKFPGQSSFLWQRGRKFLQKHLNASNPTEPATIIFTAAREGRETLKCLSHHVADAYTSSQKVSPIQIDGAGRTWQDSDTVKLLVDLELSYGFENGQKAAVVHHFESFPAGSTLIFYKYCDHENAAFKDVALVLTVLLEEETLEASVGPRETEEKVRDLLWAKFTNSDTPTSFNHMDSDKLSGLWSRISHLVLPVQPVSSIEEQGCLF

[6] = E. coli growth modulation, two-sided OD650, primary screen, E. coli filamentation project, strain DRC41, 24 h (AID 1093); settings: OD650, 24 h, higher = more signal, called active from +8 up or from −8 down;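 further: MC1000 strain lacking acrAB efflux and sulA so SOS filamentation is blocked; test concentration not given here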
[7] = small-molecule microarray binders of probe aLefty2, primary screen, biochemical, biotinylated probe, 635/667 nm fluorescence (AID 1094); settings: higher = more signal;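 further: score merges spot fluorescence near 667 nm with spot signal-to-noise ratio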
[8] = tested on: Noggin (protein binding on small-molecule microarray); experiment: Noggin binders on small-molecule microarray, primary screen, biochemical, 635/667 nm fluorescence (AID 1095); settings: 635 nm fluorescence, higher = more signal;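 further: score merges 667 nm feature fluorescence with signal to noise over triplicate slides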
[9] = molecular target: Neurogenic locus notch homolog protein 3 (Homo sapiens) (UniProt Q9UM47); experiment: NOTCH3 binders on small-molecule microarray, primary screen, biochemical, 635/667 nm fluorescence (AID 1096); settings: NOTCH3 binding, 635 nm fluorescence, higher = more signal
Chain of Neurogenic locus notch homolog protein 3 (Homo sapiens) (Q9UM47 whole entry, looked up): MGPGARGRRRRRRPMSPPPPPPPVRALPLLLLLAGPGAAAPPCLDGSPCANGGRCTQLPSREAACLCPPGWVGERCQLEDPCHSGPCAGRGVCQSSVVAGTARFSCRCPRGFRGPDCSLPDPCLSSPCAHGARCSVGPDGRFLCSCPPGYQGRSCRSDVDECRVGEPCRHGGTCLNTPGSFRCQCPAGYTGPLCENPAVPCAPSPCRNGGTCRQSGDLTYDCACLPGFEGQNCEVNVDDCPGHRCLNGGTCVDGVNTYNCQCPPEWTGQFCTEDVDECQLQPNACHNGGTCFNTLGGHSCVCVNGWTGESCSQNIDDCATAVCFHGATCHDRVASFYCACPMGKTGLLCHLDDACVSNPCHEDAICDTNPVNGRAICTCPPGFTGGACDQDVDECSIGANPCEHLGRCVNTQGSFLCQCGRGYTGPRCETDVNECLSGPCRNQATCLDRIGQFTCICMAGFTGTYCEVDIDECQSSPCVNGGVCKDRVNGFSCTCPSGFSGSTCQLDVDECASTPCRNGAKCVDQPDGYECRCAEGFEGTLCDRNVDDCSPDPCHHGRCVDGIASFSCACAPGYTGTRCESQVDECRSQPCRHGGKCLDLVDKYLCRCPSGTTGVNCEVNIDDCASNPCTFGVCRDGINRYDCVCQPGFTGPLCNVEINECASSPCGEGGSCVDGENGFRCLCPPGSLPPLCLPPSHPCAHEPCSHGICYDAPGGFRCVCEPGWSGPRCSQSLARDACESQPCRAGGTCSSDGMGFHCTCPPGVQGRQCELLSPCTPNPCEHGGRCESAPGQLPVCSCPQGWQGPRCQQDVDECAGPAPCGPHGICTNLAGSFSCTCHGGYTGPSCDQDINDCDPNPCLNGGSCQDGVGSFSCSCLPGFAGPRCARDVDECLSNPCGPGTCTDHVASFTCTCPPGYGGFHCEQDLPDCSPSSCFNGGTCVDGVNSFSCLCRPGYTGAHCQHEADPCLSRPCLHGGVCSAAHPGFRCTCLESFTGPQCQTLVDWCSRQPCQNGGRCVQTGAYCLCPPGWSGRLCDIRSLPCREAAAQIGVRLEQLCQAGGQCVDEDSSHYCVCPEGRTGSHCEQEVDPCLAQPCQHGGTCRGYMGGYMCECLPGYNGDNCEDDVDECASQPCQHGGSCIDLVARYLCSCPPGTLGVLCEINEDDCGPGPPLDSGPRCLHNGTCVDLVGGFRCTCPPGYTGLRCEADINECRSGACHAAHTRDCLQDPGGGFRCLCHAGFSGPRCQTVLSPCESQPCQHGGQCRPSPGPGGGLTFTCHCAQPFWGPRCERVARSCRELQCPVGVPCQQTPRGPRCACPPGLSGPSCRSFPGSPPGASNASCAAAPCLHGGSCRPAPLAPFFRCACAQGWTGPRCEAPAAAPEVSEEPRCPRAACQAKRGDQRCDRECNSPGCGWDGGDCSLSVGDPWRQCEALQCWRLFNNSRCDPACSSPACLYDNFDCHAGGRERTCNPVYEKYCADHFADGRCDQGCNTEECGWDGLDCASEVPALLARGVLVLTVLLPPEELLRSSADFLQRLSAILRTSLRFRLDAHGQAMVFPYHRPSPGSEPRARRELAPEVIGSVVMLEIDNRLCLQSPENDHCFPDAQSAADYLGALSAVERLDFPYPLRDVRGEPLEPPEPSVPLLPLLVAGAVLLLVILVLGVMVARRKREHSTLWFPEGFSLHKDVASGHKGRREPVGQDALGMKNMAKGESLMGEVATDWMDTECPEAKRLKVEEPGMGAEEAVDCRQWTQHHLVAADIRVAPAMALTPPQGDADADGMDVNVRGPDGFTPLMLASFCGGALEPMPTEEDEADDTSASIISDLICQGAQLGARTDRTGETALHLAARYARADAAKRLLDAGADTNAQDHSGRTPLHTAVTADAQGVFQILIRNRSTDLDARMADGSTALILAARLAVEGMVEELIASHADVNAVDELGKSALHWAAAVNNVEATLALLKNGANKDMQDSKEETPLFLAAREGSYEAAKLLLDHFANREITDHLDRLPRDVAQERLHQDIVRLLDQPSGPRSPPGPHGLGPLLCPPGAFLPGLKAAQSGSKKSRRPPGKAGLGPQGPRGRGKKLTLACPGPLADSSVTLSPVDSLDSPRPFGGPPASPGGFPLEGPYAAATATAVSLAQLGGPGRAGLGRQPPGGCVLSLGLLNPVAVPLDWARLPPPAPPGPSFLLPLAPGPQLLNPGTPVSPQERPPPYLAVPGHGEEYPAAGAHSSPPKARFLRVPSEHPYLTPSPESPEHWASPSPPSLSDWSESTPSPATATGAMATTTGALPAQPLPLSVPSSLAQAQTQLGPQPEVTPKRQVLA

[10] = small-molecule microarray binders of probe aEGFR, primary screen, biochemical, biotinylated probe, 635/667 nm fluorescence (AID 1097); settings: higher = more signal;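 further: probe is a biotinylated anti-EGFR antibody binding compounds printed on slides; score combines fluorescence near 667 nm and signal to noise of each spot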
[11] = tested on: Plasmodium falciparum Sir2 (PF13_0152, Sir2A); experiment: pfSir2 binders on small-molecule microarrays, primary screen, biochemical, small-molecule microarray, 635 nm fluorescence (AID 1098); settings: small-molecule microarray binding, fluorescence 635 nm; higher = more signal;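 further: score merges spot fluorescence intensity with its signal-to-noise ratio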
[12] = small-molecule microarray binders of probe aDKK1, primary screen, biochemical, biotinylated probe, 635/667 nm fluorescence (AID 1099); settings: higher = more signal;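 further: score merges 667nm spot fluorescence with signal to noise across triplicate slides; reference of the scale not given here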
[13] = small-molecule microarray binders of probe aCHRDL2, primary screen, biochemical, biotinylated probe, 635/667 nm fluorescence (AID 1100); settings: higher = more signal
[14] = splicing luciferase reporter signal modulators, primary screen, spliceosome inhibition project, cell-based, HEK293, splice +/- reporter (AID 1101); settings: luminescence, 24 h, higher = more signal, called active from +8 up or from −8 down;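 further: HEK293 cells carrying a splicing-competent luciferase reporter gene; test concentration not given here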
[15] = molecular target: Fibroblast growth factor 10 (Homo sapiens) (UniProt O15520); experiment: FGF10 binders on small-molecule microarrays, primary screen, biochemical, small-molecule microarray, 635 nm fluorescence (AID 1102); settings: FGF10 binding, fluorescence 635 nm, higher = more signal
Chain of Fibroblast growth factor 10 (Homo sapiens) (O15520 whole entry, looked up): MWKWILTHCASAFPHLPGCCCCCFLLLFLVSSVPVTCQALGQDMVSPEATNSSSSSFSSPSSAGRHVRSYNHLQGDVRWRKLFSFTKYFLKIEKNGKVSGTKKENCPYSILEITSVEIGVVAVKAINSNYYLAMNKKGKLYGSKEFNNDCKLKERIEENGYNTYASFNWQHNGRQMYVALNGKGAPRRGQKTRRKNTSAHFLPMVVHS

[16] = tested on: glycogen synthase kinase-3 (GSK3A per assay name; protocol says GSK3B); experiment: GSK3 binders on small-molecule microarrays, primary screen, biochemical, small-molecule microarray, 635 nm fluorescence, GSK3A (AID 1103); settings: small-molecule microarray binding, fluorescence 635 nm; higher = more signal; further: the record names both GSK3A and GSK3B
[17] = molecular target: Epidermal growth factor receptor (Homo sapiens) (UniProt P00533); experiment: EGFR binders on small-molecule microarrays, primary screen, biochemical, small-molecule microarray, 635 nm fluorescence (AID 1104); settings: EGFR binding, higher = more signal;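 further: score merges 667 nm emission intensity with spot signal to noise over triplicate slides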
Chain of Epidermal growth factor receptor (Homo sapiens) (P00533 whole entry, looked up): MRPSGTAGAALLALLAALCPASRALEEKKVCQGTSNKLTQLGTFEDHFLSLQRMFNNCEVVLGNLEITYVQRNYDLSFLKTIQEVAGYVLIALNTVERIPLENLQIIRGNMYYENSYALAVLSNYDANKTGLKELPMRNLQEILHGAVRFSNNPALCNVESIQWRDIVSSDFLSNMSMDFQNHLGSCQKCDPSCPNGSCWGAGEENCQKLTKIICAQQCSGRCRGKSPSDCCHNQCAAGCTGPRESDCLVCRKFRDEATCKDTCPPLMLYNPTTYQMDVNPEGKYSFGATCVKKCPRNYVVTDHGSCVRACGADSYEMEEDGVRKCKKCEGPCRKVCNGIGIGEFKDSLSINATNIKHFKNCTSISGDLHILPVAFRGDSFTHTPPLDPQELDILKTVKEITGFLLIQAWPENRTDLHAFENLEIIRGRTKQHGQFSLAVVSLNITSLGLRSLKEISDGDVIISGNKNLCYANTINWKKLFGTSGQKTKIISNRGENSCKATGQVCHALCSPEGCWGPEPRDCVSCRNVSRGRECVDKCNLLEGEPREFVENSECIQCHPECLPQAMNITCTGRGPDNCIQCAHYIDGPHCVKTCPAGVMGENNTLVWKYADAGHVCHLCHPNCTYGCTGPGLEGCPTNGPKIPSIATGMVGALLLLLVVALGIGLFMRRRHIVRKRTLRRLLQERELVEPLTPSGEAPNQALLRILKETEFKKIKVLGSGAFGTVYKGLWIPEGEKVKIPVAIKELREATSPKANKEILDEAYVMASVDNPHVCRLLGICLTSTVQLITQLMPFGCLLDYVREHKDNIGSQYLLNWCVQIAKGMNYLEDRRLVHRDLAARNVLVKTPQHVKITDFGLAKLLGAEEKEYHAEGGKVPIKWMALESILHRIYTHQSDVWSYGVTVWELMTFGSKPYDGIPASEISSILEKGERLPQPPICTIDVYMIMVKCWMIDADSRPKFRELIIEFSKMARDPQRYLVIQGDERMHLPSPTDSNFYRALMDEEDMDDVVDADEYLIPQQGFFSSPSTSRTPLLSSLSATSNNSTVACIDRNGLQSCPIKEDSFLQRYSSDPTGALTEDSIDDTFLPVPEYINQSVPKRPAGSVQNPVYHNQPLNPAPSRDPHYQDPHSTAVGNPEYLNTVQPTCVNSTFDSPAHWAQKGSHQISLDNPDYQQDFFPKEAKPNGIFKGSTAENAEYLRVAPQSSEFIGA

[18] = molecular target: Follistatin-related protein 3 (Homo sapiens) (UniProt O95633); experiment: FSTL3 binders on small-molecule microarrays, primary screen, biochemical, small-molecule microarray, 635 nm fluorescence (AID 1105); settings: FSTL3 binding, higher = more signal;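 further: score merges emission near 667 nm and signal to noise per printed spot across three slides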
Chain of Follistatin-related protein 3 (Homo sapiens) (O95633 whole entry, looked up): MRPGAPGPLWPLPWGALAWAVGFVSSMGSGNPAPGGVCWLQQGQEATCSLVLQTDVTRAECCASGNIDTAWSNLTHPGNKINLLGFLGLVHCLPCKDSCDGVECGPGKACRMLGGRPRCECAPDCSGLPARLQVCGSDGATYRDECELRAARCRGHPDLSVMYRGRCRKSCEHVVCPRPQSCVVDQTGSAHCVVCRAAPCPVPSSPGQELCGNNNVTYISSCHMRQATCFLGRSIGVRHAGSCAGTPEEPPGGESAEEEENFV

[19] = molecular target: Dickkopf-related protein 1 (Homo sapiens) (UniProt O94907); experiment: DKK1 binders on small-molecule microarrays, primary screen, biochemical, small-molecule microarray, 635 nm fluorescence scan (AID 1106); settings: DKK1 binding, higher = more signal;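 further: score merges emission near 667 nm with signal to noise over three replicate slides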
Chain of Dickkopf-related protein 1 (Homo sapiens) (O94907 whole entry, looked up): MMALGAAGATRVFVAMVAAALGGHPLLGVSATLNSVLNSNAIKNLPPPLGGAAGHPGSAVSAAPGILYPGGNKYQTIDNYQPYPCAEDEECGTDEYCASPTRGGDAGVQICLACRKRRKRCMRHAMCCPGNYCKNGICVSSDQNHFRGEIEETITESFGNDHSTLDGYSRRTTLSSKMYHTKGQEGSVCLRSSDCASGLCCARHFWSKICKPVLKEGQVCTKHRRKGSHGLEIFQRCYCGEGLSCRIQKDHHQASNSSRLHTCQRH

[20] = tested on: Inhibin beta A chain (activin A); experiment: INHBA (activin A) binders on microarrays, primary screen, biochemical, small-molecule microarray, 635 nm fluorescence scan (AID 1107); settings: small-molecule microarray binding, higher = more signal;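 further: mouse activin A protein probed at 4.33 µg/mL on printed slides; score merges bound-protein fluorescence near 667 nm with spot signal-to-noise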

| SMILES | composite z-score [1] | z-score [2] | z-score [3] | z-score [4] | composite z-score [5] | z-score [6] | composite z-score [7] | composite z-score [8] | composite z-score [9] | composite z-score [10] | composite z-score [11] | composite z-score [12] | composite z-score [13] | z-score [14] | composite z-score [15] | composite z-score [16] | composite z-score [17] | composite z-score [18] | composite z-score [19] | composite z-score [20] |
| --- | --- | --- | --- | --- | --- | --- | --- | --- | --- | --- | --- | --- | --- | --- | --- | --- | --- | --- | --- | --- |
| CCOC(=O)[C@H](Cc1ccccc1)NC(=O)CCC1CC(OC(=O)NCc2ccc3c(c2)OCO3)CC2(CCCC(COC(=O)NCC3CCCCC3)O2)O1 (stereo not given in full) | 1.55 | -0.827 (inactive) | 0.455 (inactive) | -0.38 (inactive) | 2.62 | -0.201 (inactive) | -0.157 | 0.742 | 1.11 | 0.0632 | 0.599 | -0.151 | -0.5 | -0.481 (inactive) | 0.802 | 1.27 | 0.44 | 1.05 | 0.655 | -0.0031 |
| CC(C)NC(=O)[C@@H]1c2ccccc2C(=O)N(CC23CC4CC(CC(C4)C2)C3)[C@H]1c1ccc(CO)cc1 | 1.57 | -1.44 (inactive) | -1.81 (inactive) | -0.241 (inactive) | 2.68 | 1.43 (inactive) | -0.143 | 0.701 | 1.04 | 0.0633 | 1.45 | 0.171 | 0.46 | -1.21 (inactive) | 0.596 | 1.23 | 0.582 | 1.28 | 0.651 | 0.43 |
| C#CCCCON=C1C[C@@H](O)[C@@H](O)[C@@H]2[C@@H]3C(=O)N(CCC(=O)OCC)C(=O)[C@@H]3CC[C@@H]12 | -0.683 | -0.969 (inactive) | 0.068 (inactive) | -0.664 (inactive) | 0.654 | 0.827 (inactive) | 0.706 | -1.1 | -1.01 | -0.152 | -0.346 | 1.17 | 1.51 | 0.907 (inactive) | -0.0714 | -0.493 | -0.905 | -0.911 | -0.908 | 0.459 |
| CC(C)CN1CCc2nc(-c3ccccc3)c3c(c2CC1)CO[C@@H](C)C3 | -0.36 | 0.175 (inactive) | -0.327 (inactive) | -0.378 (inactive) | -0.39 | 0.102 (inactive) | 0.061 | 0.364 | 0.0668 | 0.0657 | -0.232 | 0.256 | -0.469 | 0.00565 (inactive) | 0.515 | 0.123 | 0.471 | 0.202 | 0.718 | 0.157 |
| O=C1[C@H]2[C@H]3[C@H](O)[C@H](O)CC(=NOCc4ccccc4)[C@H]3CC[C@H]2C(=O)N1c1cccc(Oc2ccccc2)c1 | 1.48 | -0.0026 (inactive) | 0.019 (inactive) | -1.12 (inactive) | 2.41 | 0.211 (inactive) | -0.0654 | 0.729 | 0.824 | 0.0801 | 0.669 | -0.421 | -0.469 | 0.639 (inactive) | 0.787 | 0.596 | 0.349 | 0.911 | 0.487 | -0.0134 |
| COc1ccc([Si](C)(C)[C@@H]2[C@@H](CC(=O)N3CCC[C@H]3CO)O[C@]3(C(=O)N(Cc4cccc(N5CCC5=O)c4)c4ccccc43)[C@H]2C)cc1 | 1.54 | -0.569 (inactive) | -0.184 (inactive) | 0.284 (inactive) | 2.64 | 0.37 (inactive) | -0.0204 | 1.5 | 1.15 | -0.0953 | 1.71 | -0.264 | 0.363 | -0.399 (inactive) | 0.118 | 0.773 | 0.144 | 0.7 | 0.726 | 0.245 |
| CC(CCC(=O)OC[C@H]1O[C@H](C#Cc2ccccc2)C=C[C@@H]1Oc1ccc(C)cc1)=NOC[C@@H](O)[C@H]1O[C@@H]2OC(C)(C)O[C@@H]2[C@H]1O | -0.753 | 0.349 (inactive) | -0.0762 (inactive) | 0.823 (inactive) | 0.563 | 0.142 (inactive) | -0.352 | -0.333 | -1.74 | -0.342 | 0.373 | -0.339 | -0.505 | 0.29 (inactive) | -0.369 | -0.579 | -1.03 | -0.638 | -0.335 | 0.302 |
| C[C@@H]1C=CCC(=O)OC[C@H](C)C(=O)OC[C@H]2O[C@H]1C=C[C@H]2O | 0.047 | 1.1 (inactive) | -2.02 (inactive) | 0.614 (inactive) | 0.429 | 0.0861 (inactive) | -0.18 | 1.31 | 0.272 | -0.0039 | 0.128 | -0.439 | -0.833 | 1.17 (inactive) | 0.678 | 0.387 | 0.339 | 0.808 | 0.545 | -0.181 |
| CC(CCN1CCc2nc(-c3ccccc3)c(-c3ccccc3)cc2C1)=NO[C@H](C)c1cn([C@@H]2COC[C@H]2O)nn1 | 1.49 | -0.0653 (inactive) | -1.35 (inactive) | -4.33 (inactive) | 2.03 | 0.364 (inactive) | 0.0218 | 0.224 | 0.299 | -0.137 | 1.1 | -0.182 | -0.432 | 0.611 (inactive) | 0.215 | 0.403 | 0.0515 | 0.343 | 0.0546 | 0.763 |
| CO[C@H]1O[C@H](CO)[C@@H](OC(=O)Nc2ccc(C#N)cc2)[C@H](OC(=O)c2cc3ccccc3[nH]2)[C@H]1OC(=O)c1cc2ccccc2[nH]1 | 1.3 | -2.49 (inactive) | -1.17 (inactive) | 0.507 (inactive) | 1.77 | 3.01 (inactive) | 0.0261 | 1.02 | 0.695 | -0.0238 | 1.19 | 0.149 | 0.19 | -0.561 (inactive) | 0.747 | 1.16 | 0.119 | 0.588 | 0.295 | 0.354 |
